Entries with a potency or affinity are not part of this list.
Key:
Klebsiella pneumoniae = conditions: Concentration 32 ug.mL-1;; ASSAY_TEST Inhibition of Bacterial Growth; detection method Absorption (OD600); MEDIA CAMHB; plate type 384well; NBS; CORNING #3640; time 18 hr
Candida albicans = conditions: Concentration 32 ug.mL-1; ASSAY_TEST Inhibition of Fungal Growth; detection method Absorption (OD530)
Cryptococcus neoformans = conditions: Concentration 32 ug.mL-1; ASSAY_TEST Inhibition of Fungal Growth; detection method Resazurin; Absorption (OD600-OD570); plate type 384well; NBS; CORNING #3640

O=C(Cn1nc2ccc(SC3CCCCC3)nn2c1=O)Nc1ccc2c(c1)CCC2
Inhibition (Klebsiella pneumoniae): 11.52%
Inhibition (Candida albicans): 2.83%
Inhibition (Cryptococcus neoformans): -22.07%

Cc1nnc2ccc(S(=O)(=O)N(Cc3cc(F)cc(F)c3)c3ccc(F)cc3)cn12
Inhibition (Klebsiella pneumoniae): 7.75%
Inhibition (Candida albicans): 0.47%
Inhibition (Cryptococcus neoformans): -6.16%

CCCCN(C)C(=O)CSc1nnc2c(=O)n(Cc3ccc(F)cc3)ccn12
Inhibition (Klebsiella pneumoniae): 14.76%
Inhibition (Candida albicans): -0.35%
Inhibition (Cryptococcus neoformans): -33.57%

Cc1ccc(-c2cc3c4nn(CC(=O)N5CCN(c6ccccc6F)CC5)c(=O)n4ccn3n2)cc1C
Inhibition (Klebsiella pneumoniae): 10.7%
Inhibition (Candida albicans): 3.33%
Inhibition (Cryptococcus neoformans): -14.81%

CC(=O)c1ccc(N2CCN(C(=O)CCc3nnc4c5cc(-c6ccccc6)nn5ccn34)CC2)cc1
Inhibition (Klebsiella pneumoniae): 14.87%
Inhibition (Candida albicans): 3.08%
Inhibition (Cryptococcus neoformans): -8.28%

COc1ccc(NC(=O)CSc2nnc3c(=O)n(-c4cccc(OC)c4)ccn23)cc1
Inhibition (Klebsiella pneumoniae): 5.61%
Inhibition (Candida albicans): 2.12%
Inhibition (Cryptococcus neoformans): -13.19%

O=C(Cn1nc2c3cc(-c4ccc(F)cc4)nn3ccn2c1=O)NCc1ccccc1Cl
Inhibition (Klebsiella pneumoniae): 7.72%
Inhibition (Candida albicans): 20.13%
Inhibition (Cryptococcus neoformans): -27.16%

Cc1ccc(-c2ccc3nn(CC(=O)Nc4ccc(Cl)c(C(F)(F)F)c4)c(=O)n3n2)cc1C
Inhibition (Klebsiella pneumoniae): 0.66%
Inhibition (Candida albicans): 5.4%
Inhibition (Cryptococcus neoformans): -13.03%

O=C(Cn1nc2c(SCc3ccc(Cl)cc3)nccn2c1=O)Nc1ccccc1F
Inhibition (Klebsiella pneumoniae): 4.91%
Inhibition (Candida albicans): 1.79%
Inhibition (Cryptococcus neoformans): -4.96%

Cc1ccc(-c2cc3c4nn(CC(=O)Nc5cccc(C)c5C)c(=O)n4ccn3n2)cc1C
Inhibition (Klebsiella pneumoniae): 14.55%
Inhibition (Candida albicans): 0.02%
Inhibition (Cryptococcus neoformans): -23.37%

Cc1nnc2c(=O)n(CC(=O)NC3CCCC3)c3ccccc3n12
Inhibition (Klebsiella pneumoniae): 6.01%
Inhibition (Candida albicans): 0.18%
Inhibition (Cryptococcus neoformans): -17.78%

Cc1ccc(NC(=O)Cn2nc3ccc(SC4CCCCC4)nn3c2=O)cc1
Inhibition (Klebsiella pneumoniae): -2.92%
Inhibition (Candida albicans): 2.85%
Inhibition (Cryptococcus neoformans): -17.59%

COc1ccccc1NC(=O)Cn1nc2c(SC3CCCCC3)nccn2c1=O
Inhibition (Klebsiella pneumoniae): -0.89%
Inhibition (Candida albicans): 12.37%
Inhibition (Cryptococcus neoformans): -26.18%

Cc1cc2nn(CC(=O)Nc3ccc4c(c3)OCCO4)c(=O)n2c(Nc2ccccc2C)n1
Inhibition (Klebsiella pneumoniae): 6.73%
Inhibition (Candida albicans): 7.15%
Inhibition (Cryptococcus neoformans): -3.99%

CCc1ccccc1Sc1nccn2c(=O)n(CC(=O)Nc3cc(C)ccc3C)nc12
Inhibition (Klebsiella pneumoniae): 13.72%
Inhibition (Candida albicans): 1.62%
Inhibition (Cryptococcus neoformans): -13.69%

O=C(CSc1nnc2c(=O)n(-c3ccccc3)ccn12)NCc1ccc(Cl)cc1
Inhibition (Klebsiella pneumoniae): 5.95%
Inhibition (Candida albicans): -0.29%
Inhibition (Cryptococcus neoformans): -12.48%

Cc1cc(C)c(NC(=O)Cn2nc3c(SC4CCCCC4)nccn3c2=O)c(C)c1
Inhibition (Klebsiella pneumoniae): 10.47%
Inhibition (Candida albicans): 13.47%
Inhibition (Cryptococcus neoformans): -24.78%

Cc1ccc(C(=O)CSc2nnc3c(=O)n(-c4ccc(F)cc4)ccn23)c(C)c1
Inhibition (Klebsiella pneumoniae): 5.21%
Inhibition (Candida albicans): 2.78%
Inhibition (Cryptococcus neoformans): -8.55%

COc1ccc(NC(=O)Cn2nc3c(Sc4ccccc4)nccn3c2=O)c(OC)c1
Inhibition (Klebsiella pneumoniae): 2.54%
Inhibition (Candida albicans): 2.27%
Inhibition (Cryptococcus neoformans): -16.55%

Cc1nnc2c(=S)[nH]c3ccccc3n12
Inhibition (Klebsiella pneumoniae): 21.93%
Inhibition (Candida albicans): -0.01%
Inhibition (Cryptococcus neoformans): -43.69%

Cc1ccc(-c2cc3c4nnc(SCC(=O)Nc5cccc(Br)c5)n4ccn3n2)cc1
Inhibition (Klebsiella pneumoniae): 4.45%
Inhibition (Candida albicans): 7.43%
Inhibition (Cryptococcus neoformans): -29.25%

O=C(Cn1nc2c3sc(N4CCCC4)nc3ncn2c1=O)Nc1ccc(C(F)(F)F)cc1
Inhibition (Klebsiella pneumoniae): 13.17%
Inhibition (Candida albicans): 1.98%
Inhibition (Cryptococcus neoformans): -9.31%

Cc1ccc(CNC(=O)Cn2nc3c(N4CCN(c5ccccc5C)CC4)nccn3c2=O)cc1
Inhibition (Klebsiella pneumoniae): 0.81%
Inhibition (Candida albicans): 26.17%
Inhibition (Cryptococcus neoformans): -8.71%

O=c1c2sccc2n2c(SCc3cccc(C(F)(F)F)c3)nnc2n1Cc1ccc(F)cc1
Inhibition (Klebsiella pneumoniae): 10.74%
Inhibition (Candida albicans): 2.55%
Inhibition (Cryptococcus neoformans): -25.66%

COc1ccc(-c2cc3c4nn(CC(=O)Nc5cc(OC)cc(OC)c5)c(=O)n4ccn3n2)cc1
Inhibition (Klebsiella pneumoniae): 0.53%
Inhibition (Candida albicans): 33.73%
Inhibition (Cryptococcus neoformans): -18.18%

COc1cccc(CNC(=O)CSc2nnc3c(=O)n(-c4cccc(OC)c4)ccn23)c1
Inhibition (Klebsiella pneumoniae): 10.15%
Inhibition (Candida albicans): 1.25%
Inhibition (Cryptococcus neoformans): -6.98%

Cc1c(Cl)cccc1-n1ccn2c(SCC(=O)c3c[nH]c4ccccc34)nnc2c1=O
Inhibition (Klebsiella pneumoniae): 3.37%
Inhibition (Candida albicans): 2.26%
Inhibition (Cryptococcus neoformans): -4.72%

COc1ccc(N2CCN(C(=O)Cn3nc4ccc(-c5ccccc5)nn4c3=O)CC2)cc1
Inhibition (Klebsiella pneumoniae): 3.53%
Inhibition (Candida albicans): -1.43%
Inhibition (Cryptococcus neoformans): -4.25%

Source: ChEMBL document CHEMBL4513146, “CO-ADD screening of Karazin Kharkiv National University (Ukraine) compounds”
